Screening data from PubChem.
Sampled rows, rich in hits. Any-hit rate of the full collection: about 3.5%.
MITF primary – MITF inhibitors, primary screen, biochemical, AlphaScreen, human. inhibition, % at 2.6 µM. AID 1259374, 2018. actives 0.91% (n = 650,000). AlphaScreen MITF homodimerization, bead proximity signal. Microphthalmia-associated transcription factor (Homo sapiens), O75030; in the data active means inhibition above about 50%
GPR151 ag – activators of human GPR151, primary screen, cell-based, PathHunter beta-arrestin, luminescence | G-protein coupled receptor 151 (Homo sapiens), Q8TDV0 | PathHunter beta-arrestin GPR151 cells | activation, % at 11.2 µM | actives 1% (n = 650,000) | AID 1508602, 2020; in the data active means activation above about 4.9%
Target sequence (Q8TDV0 whole entry, looked up): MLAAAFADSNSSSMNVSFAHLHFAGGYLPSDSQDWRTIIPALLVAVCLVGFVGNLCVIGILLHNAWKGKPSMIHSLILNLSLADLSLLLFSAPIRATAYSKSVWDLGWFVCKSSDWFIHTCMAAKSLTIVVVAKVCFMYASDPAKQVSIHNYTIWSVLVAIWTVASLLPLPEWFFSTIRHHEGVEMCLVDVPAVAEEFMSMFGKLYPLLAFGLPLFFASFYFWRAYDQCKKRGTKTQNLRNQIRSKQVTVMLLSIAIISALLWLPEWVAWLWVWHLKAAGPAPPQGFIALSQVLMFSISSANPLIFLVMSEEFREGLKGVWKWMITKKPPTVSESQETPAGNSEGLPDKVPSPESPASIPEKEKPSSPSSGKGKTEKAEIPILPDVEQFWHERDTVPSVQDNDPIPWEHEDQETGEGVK
FBW7 act – FBW7 E3 ligase activators, primary screen, biochemical, AlphaScreen, human; F-box/WD repeat-containing protein 7 (Homo sapiens), Q969H0; AlphaScreen FBW7–phospho-cyclin E peptide binding, activator screen; normalized activity (activation), % at 26.1 µM; actives 0.13% (n = 650,000); in the data active means normalized activity above about 1.9%;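 further: purified mutant Fbw7 with reduced substrate affinity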
TEAD-YAP block – TEAD-YAP interaction inhibition, primary screen, TEAD-YAP interaction inhibitor project, luminescence, HEK-TIYL cells; AID 1259422, 2018; TEAD-Gal4/YAP UAS-luciferase luminescence; actives 1.4% (n = 640,000); inhibition, % at 9.12 µM; in the data active means inhibition above about 32%
MITF inh conf – MITF inhibitors, retest of hits, confirmation, biochemical, AlphaScreen, triplicate; shares compounds with MITF primary; inhibition, % at 2.6 µM; AlphaScreen MITF homodimerization, biotin/His-MITF beads; actives 16% (n = 4,700);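 active means inhibition above a cutoff derived from the DMSO control wells, cut at about 28% in these data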;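 further: inhibitors lower the bead chemiluminescence by keeping MITF from dimerizing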
AlphaScreen intf2 – AlphaScreen optical interference compounds, counter-screen for MITF inhibitor project, biochemical, triplicate; shares compounds with MITF primary; LysRS AlphaScreen counterscreen, signal interference; inhibition, % at 2.6 µM; actives 7.6% (n = 4,700);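 active means inhibition above a cutoff derived from the DMSO control wells, cut at about 30% in these data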
Each line names hits and unclear results; the compound was inactive in the other large screens (follow-up assays come after a bar, where shown).

N#Cc1cc(F)c(N2CCNCC2)cc1Cl	none
CCCCCCC[n+]1ccc(-c2cc[n+](CCCCCCC)cc2)cc1	none
OCCN1CCN(Cc2ccc(Cl)cc2Cl)CC1	MITF primary 51 | MITF inh conf inactive | AlphaScreen intf2 inactive
CN1CC=C(c2noc(CCC(=O)Nc3ccc(Cl)cc3)n2)CC1	MITF primary 73 | MITF inh conf 68 | AlphaScreen intf2 46
CCC(C)N1CCN(Cc2cccc(OC)c2OC)CC1 (configuration not stated)	MITF primary 78.2 | MITF inh conf inactive | AlphaScreen intf2 inactive
COc1ccc(CCNCc2cc(OC)c(OC)cc2OC)cc1	MITF primary 61 | MITF inh conf inactive | AlphaScreen intf2 inactive
CN1CCN(c2c([N+](=O)[O-])cc(C(F)(F)F)cc2[N+](=O)[O-])CC1	none
CN(C)CP(=O)(Nc1ccccc1)N(C)C (configuration not stated)	none
COC(=O)c1cccc(N2Cc3ccccc3C2=N)c1	none
CCc1ccccc1NC(=O)CCc1nc(C2=CCN(C)CC2)no1	none
OCCN1CCN(Cc2ccc(Cl)c(Cl)c2)CC1	MITF primary 83 | MITF inh conf inactive | AlphaScreen intf2 inactive
CCOC(=O)c1cccc(NC(=O)CCc2nc(C3=CCN(C)CC3)no2)c1	none
C[n+]1ccc(-c2cc[n+](C)cc2)cc1	MITF primary 64.7 | MITF inh conf inactive | AlphaScreen intf2 inactive
CCN1CCN(Cc2cccc(Br)c2)CC1	none
COc1cccc(CN2CCN(C(C)C)CC2)c1OC	MITF primary 68.7 | MITF inh conf inactive | AlphaScreen intf2 inactive
Fc1ccc(CN2CCN(Cc3ccc(Cl)cc3)CC2)cc1	MITF primary 68 | MITF inh conf inactive | AlphaScreen intf2 inactive
CN1CCN(Cc2ccc([N+](=O)[O-])s2)CC1	MITF primary 56 | MITF inh conf inactive | AlphaScreen intf2 inactive
CCOC(=O)C1C2NC(=S)N(CCCOC)C1(C)Oc1ccccc12 (configuration not stated)	none
Fc1cccc(CN2CCN(Cc3cccc(F)c3)CC2)c1	MITF primary 67.7 | MITF inh conf inactive | AlphaScreen intf2 inactive
O=C(Cc1ccccc1)N1CCN(C2CC3CCC2C3)CC1 (configuration not stated)	none
CCC(C)N1CCN(Cc2ccc(Br)cc2)CC1 (configuration not stated)	MITF primary 71 | MITF inh conf inactive | AlphaScreen intf2 inactive
CCC(C)N1CCN(Cc2ccc(F)cc2)CC1 (configuration not stated)	MITF primary 59 | MITF inh conf inactive | AlphaScreen intf2 inactive
CCOc1ccc(CN2CCN(Cc3ccccc3F)CC2)cc1	MITF primary 75 | MITF inh conf inactive | AlphaScreen intf2 inactive
COc1ccc(CN2CCN(Cc3ccc(OC)cc3)CC2)cc1	none
Cc1ccc(Cl)cc1NC(=O)c1ccc(N2CC3CC(C2)c2cccc(=O)n2C3)c(N)c1 (configuration not stated)	none
CCN1CCN(Cc2c(C)noc2C)CC1	MITF primary 83 | MITF inh conf inactive | AlphaScreen intf2 inactive
CCOc1cc(/C=N/N/C(N)=N\[N+](=O)[O-])cc(I)c1O	none
CCCN1CCC[C@@H]2Cc3nc(N)ncc3C[C@H]21	none
CC(C)c1ccc(NC(=O)CCc2nc(C3=CCN(C)CC3)no2)cc1	none
COc1ccc(C2C([N+](=O)[O-])=C(N)Oc3c2c(=O)oc2ccccc32)cc1OC (configuration not stated)	none
CCN(CC)S(=O)(=O)c1ccc(NC(=O)CCc2nc(C3=CCN(C)CC3)no2)cc1	MITF primary 83 | MITF inh conf 94 | AlphaScreen intf2 66
Cc1cccc(CN2CCN(C(=O)Cc3ccccc3)CC2)c1	none
CCOc1ccc(NC(=O)CCc2nc(C3=CCN(C)CC3)no2)cc1	MITF primary 82.7 | MITF inh conf 92.7 | AlphaScreen intf2 69.8
COC(=O)C1C2NC(=S)N[C@@]1(C)Oc1ccccc12 (some centres not stated)	none
COc1cc(C=C(C#N)C#N)cc(O)c1O	none
O=C(Nc1cccnc1)c1c(O)c2c(n(Cc3ccco3)c1=O)CCCC2	none
CCc1ccc(CN2CCN(C(=O)Cc3ccccc3)CC2)cc1	none
COc1ccc(CN2CCN(Cc3ccc(C)cc3)CC2)cc1	MITF primary 80 | MITF inh conf inactive | AlphaScreen intf2 inactive
Fc1ccc(CN2CCN(c3ccc(Cl)cc3)CC2)cc1	none
